Some test systems named below: SR leukemia; RPMI-8226 leukemia; OVCAR-8 ovarian; OVCAR-5 ovarian; OVCAR-4 ovarian; SK-OV-3 ovarian; IGROV1 ovarian; OVCAR-3 ovarian; HS 578T breast; NCI/ADR-RES ovarian; T-47D breast; BT-549 breast; MDA-MB-435 melanoma; SW-620 colon; MCF7 breast; HCT-116 colon; HCC-2998 colon; KM12 colon.
Test in all cases: NCI-60 one-dose screen, 48 h (100 = growth as untreated, 0 = no growth, -100 = all killed)
Holding throughout (details): 10 µM unless noted

About 83,000 compounds went through this panel and 20% of them were active in at least one assay; those are over-represented in the sample as a whole.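 For each line, cells grew in 96-well plates with the test compound present at a single concentration for 48 hours.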 A number with no mark means an inactive call. Calls of active or inactive are those of the source. How the source made its calls: active means growth percent below 10; inactive means the rest.

Regarding `CCOC(=O)C1=C(C(F)(F)F)NC(=O)NC1CN1C(=O)c2ccccc2C1=O` (configuration not stated), the growth with SR leukemia is 5.85% (active); with RPMI-8226 leukemia it was 82.6%; with OVCAR-8 ovarian, 114%; with OVCAR-5 ovarian, 94.2%; with OVCAR-4 ovarian it was 110%; in the test on SK-OV-3 ovarian, 121%. For the same molecule, the growth in the test on IGROV1 ovarian was 122%; in the test on OVCAR-3 ovarian it was 129%; in the test on HS 578T breast, 111%; with NCI/ADR-RES ovarian, 107%; with T-47D breast, 111%; in the test with BT-549 breast, 108%. Further, the growth is 108% in the test with MDA-MB-435 melanoma; 105% in the test with SW-620 colon; 108% in the test with MCF7 breast; 112% with HCT-116 colon; 101% with HCC-2998 colon; 115% in the test with KM12 colon.

`c1ccc(-c2cn3ccnc3c(-c3ccc4ncn(C5CCCCC5)c4c3)n2)cc1`: the growth is 40.2% with SR leukemia; 14.3% in the test with RPMI-8226 leukemia; 36.1% in the test with OVCAR-8 ovarian; 92.1% in the test on OVCAR-5 ovarian; 65.5% in the test with OVCAR-4 ovarian; 92.5% in the test with SK-OV-3 ovarian. Moreover, the growth with IGROV1 ovarian was 88%; in the test with OVCAR-3 ovarian, 58.2%; with HS 578T breast it was 76.2%; with NCI/ADR-RES ovarian, 49.5%; in the test on T-47D breast it was -11.1% (active); with BT-549 breast it was 42.9%. Further, the growth in the test on MDA-MB-435 melanoma was 71.3%; in the test on SW-620 colon, 90.9%; with MCF7 breast it was 62%; in the test with HCT-116 colon, 40.5%; with HCC-2998 colon, 103%; with KM12 colon it was 51%.

With `COc1ccc(OC)c(Cn2cc3c(c2-c2ccccc2)CCc2cnoc2-3)c1`, the growth in the test with SR leukemia was 22%; with RPMI-8226 leukemia it was 61.1%; in the test on OVCAR-8 ovarian, 79%; in the test with OVCAR-5 ovarian, 90.8%; with OVCAR-4 ovarian, 77.6%; with SK-OV-3 ovarian, 48.2%. Moreover, the growth with IGROV1 ovarian is 44.7%; in the test on OVCAR-3 ovarian, 17.9%; in the test on HS 578T breast, 59.3%; in the test with NCI/ADR-RES ovarian, 20.5%; in the test with T-47D breast, 32.2%; with BT-549 breast, 65.3%. Besides, the growth is -17.6% (active) in the test with MDA-MB-435 melanoma; 37.4% in the test on SW-620 colon; 44.4% in the test with MCF7 breast; 43.2% in the test with HCT-116 colon; 85.5% in the test on HCC-2998 colon; 33.3% in the test with KM12 colon.

Regarding `COc1nc(OC)nc(-c2cc(C(=O)c3ccc(Br)cc3)n3cc(C)cc(C)c23)n1`, the growth is 87% in the test with SR leukemia; 76.4% in the test on RPMI-8226 leukemia; 54.7% with OVCAR-8 ovarian; 102% in the test on OVCAR-5 ovarian; 37.6% in the test with OVCAR-4 ovarian; 53.9% in the test with SK-OV-3 ovarian. The growth is 62.4% with IGROV1 ovarian; 34.5% in the test with OVCAR-3 ovarian; 24.1% in the test with HS 578T breast; 58.7% with NCI/ADR-RES ovarian; 37.9% with T-47D breast; 42.7% in the test on BT-549 breast. Besides, the growth with MDA-MB-435 melanoma was 94.9%; in the test on SW-620 colon, 89.7%; in the test with MCF7 breast, 70.5%; with HCT-116 colon, 36.5%; with HCC-2998 colon, 86.2%; with KM12 colon, 94.2%.

On to `C[C@@H](c1ccc2c(c1)[nH]c1ccc(Cl)cc12)c1nc2ccc(Cl)cc2[nH]1`, for which the growth with SR leukemia was 43.2%; in the test on RPMI-8226 leukemia it was 8.76% (active); in the test on OVCAR-8 ovarian it was 94%; in the test on OVCAR-5 ovarian, 75.2%; with OVCAR-4 ovarian, 74.2%; in the test with SK-OV-3 ovarian, 96.3%. Further, the growth is 57.6% with IGROV1 ovarian; 72% in the test with OVCAR-3 ovarian; 107% in the test with HS 578T breast; 88.1% in the test with NCI/ADR-RES ovarian; 19.1% in the test on T-47D breast; 68.2% in the test on BT-549 breast. Also, the growth with MDA-MB-435 melanoma is 106%; in the test with SW-620 colon, 98.7%; in the test on MCF7 breast, 13.8%; in the test on HCT-116 colon it was 79.7%; in the test with HCC-2998 colon, 92%; with KM12 colon, 81.9%.

In the case of `COC(=O)[C@H](Cc1cn(C)cn1)NC(=O)[C@H](Cc1c[nH]c2ccccc12)NC(=O)Nc1cc(C(F)(F)F)cc(C(F)(F)F)c1`, the growth with SR leukemia is -42.8% [100 µM] (active); in the test with RPMI-8226 leukemia, -38.4% [100 µM] (active); in the test with OVCAR-8 ovarian, -78.5% [100 µM] (active); in the test with OVCAR-5 ovarian, -73.6% [100 µM] (active); in the test on OVCAR-4 ovarian it was -50.7% [100 µM] (active); with SK-OV-3 ovarian, -89.9% [100 µM] (active). The growth in the test on IGROV1 ovarian was -46.2% [100 µM] (active); in the test with OVCAR-3 ovarian, -95.7% [100 µM] (active); in the test on HS 578T breast, 10.4% [100 µM]; in the test on NCI/ADR-RES ovarian, 69.7% [100 µM]; in the test with T-47D breast, -72.2% [100 µM] (active); with BT-549 breast, -88.6% [100 µM] (active). Further, the growth was -88.5% [100 µM] (active) with MDA-MB-435 melanoma; -38.1% [100 µM] (active) in the test on SW-620 colon; -58.6% [100 µM] (active) in the test on MCF7 breast; -89.1% [100 µM] (active) with HCT-116 colon; -96.8% [100 µM] (active) with HCC-2998 colon; -86.6% [100 µM] (active) in the test on KM12 colon.

Consider `O=c1oc2ccc3ccccc3c2cc1-c1ccnc2[nH]c(=S)[nH]c(=O)c12`, for which the growth in the test with SR leukemia is 82.7%; in the test on RPMI-8226 leukemia, 89.1%; with OVCAR-8 ovarian, 99.8%; with OVCAR-5 ovarian, 112%; in the test on OVCAR-4 ovarian, 117%; with SK-OV-3 ovarian, 93.1%. Further, the growth in the test with IGROV1 ovarian was 104%; with OVCAR-3 ovarian, 107%; with HS 578T breast it was 107%; in the test on NCI/ADR-RES ovarian, 94.8%; with T-47D breast, 103%; in the test on BT-549 breast it was 101%. Also, the growth in the test with MDA-MB-435 melanoma is 106%; in the test with SW-620 colon, 105%; in the test with MCF7 breast, 96.8%; with HCT-116 colon, 93.9%; in the test on HCC-2998 colon, 101%; in the test with KM12 colon, 101%.

With `COc1cccc2c1nc1cccc(OC)c1[n+]2[O-]`, the growth was -0.211% (active) in the test with SR leukemia; 51.1% with RPMI-8226 leukemia; 41.7% in the test with OVCAR-8 ovarian; 23.3% in the test with OVCAR-5 ovarian; 69.7% in the test with OVCAR-4 ovarian; 29% in the test on SK-OV-3 ovarian. Moreover, the growth was -73.4% (active) with IGROV1 ovarian; 101% with OVCAR-3 ovarian; 80% in the test with HS 578T breast; 37.4% in the test on NCI/ADR-RES ovarian; 32% in the test on T-47D breast; 32.9% with BT-549 breast. Moreover, the growth is 98.4% with MDA-MB-435 melanoma; 50% with SW-620 colon; 32.8% with MCF7 breast; 39.3% in the test with HCT-116 colon; -47.5% (active) with HCC-2998 colon; 54.9% in the test with KM12 colon.

For the molecule `CCCC(=O)NNc1[nH]c(-c2ccc(OC)cc2)cc1C(=O)OCC`, the growth in the test with SR leukemia is 106%; with RPMI-8226 leukemia, 98.4%; in the test on OVCAR-8 ovarian it was 110%; in the test on OVCAR-5 ovarian, 95.7%; in the test on OVCAR-4 ovarian it was 117%; with SK-OV-3 ovarian, 113%. In addition, the growth was 18.1% in the test on IGROV1 ovarian; 90% in the test with OVCAR-3 ovarian; 97.7% with HS 578T breast; 106% in the test with NCI/ADR-RES ovarian; 63.9% with T-47D breast; 99.4% with BT-549 breast. Further, the growth with MDA-MB-435 melanoma is 95.2%; with SW-620 colon, 95.5%; in the test on MCF7 breast it was 104%; in the test with HCT-116 colon it was 109%; in the test on HCC-2998 colon, 75.2%; in the test with KM12 colon, 98.9%.
